From PubChem BioAssay (Tox21)
Inconclusive results are not listed. Unmarked numbers belong to inactive results. Active and inactive are the calls of the source. Calls come from the whole dose curve.

Molecular target: Beta-2 adrenergic receptor (Homo sapiens) (UniProt P07550)
Assay: Adrenergic beta2 receptor (ADRB2) small molecule antagonists, cell-based qHTS assay (AID 1963592); note: nearly all actives have a fitted effect of over 50% in size
Conditions: CHO-ADRB2 cells, isoproterenol-stimulated cAMP HTRF ratio, 0.5 h; series mostly up to 92.4 µM; activity change, negative = inhibition: at the top concentration
Excerpt: U.S. Tox21 Program National Center for Advancing Translational Sciences [NCATS] Division of Preclinical Innovation [DPI] U.S. Environmental Protection Agency [EPA] National Institutes of Environmental Health Sciences [NIEHS] National Toxicology Program [NTP] U.S. Food and Drug Administration [FDA] Tox21 Assay Overview: Beta adrenergic receptors (Beta-ARs) belong to the G-protein coupled receptor (GPCR) superfamily, includes three subtypes - beta1, beta2, and beta3. Beta1-AR is the predominant receptor subtype expressed in the heart, and beta2-AR is expressed in the kidney, lung, blood vessel and in the heart, and beta3 is found in the adipocytes. Beta1 and 2 ARs couple to Gs protein and elevate cyclic adenosine mono phosphate (cAMP), which activates protein kinase A and leads to the downstream signaling responsible for the physiological actions. Beta-AR agonists or antagonists are the most prescribed therapeutic agents for heart failure and asthma, and these were one of the first target receptors for the rational drug design. Tox21 10K compound library was screened using the cAMP-Gs dynamic assay (Cisbio Bioassays, Shelton, CT) to identify agonists/antagonists of the Gs-coupled human adrenergic, beta2 receptor (ADRB2) in the CHO-ADRB2 cell line (Codex BioSolutions, Inc. Gaithersburg, MD), which stably over-expresses ADRB2. The principle of cAMP-Gs dynamic assay is based on HTRF technology, which facilitates the fluorescence resonance energy transfer (FRET) between donor Europium cryptate and acceptor d2-labeled cAMP. The cAMP generated within cells competes with the red acceptor, d2-labled cAMP, for binding to the monoclonal anti-cAMP-cryptate (Europium donor). An increase in intracellular cAMP leads to the disruption of FRET signal, and the signal is inversely proportional to the cAMP concentration. Propranolol HCl (Sigma-Aldrich, St. Louis, MO) was used as a positive control in the screening.
Tox21 Assay Protocol Summary: CHO-ADRB2 cells were dispensed at 1,000/well in 4uL assay medium into white/solid 1536-well plates (Greiner Bio-One North America Inc., Monroe, NC) using a Multidrop Combi dispenser (ThermoFisher Scientific, Waltham, MA). The assay plates were incubated at 37C and 5% CO2 for an overnight (18-20hr). Then positive control and test compounds dissolved in DMSO were transferred to the assay plates at 23nL using a Pintool station (Wako, San Diego, CA). Following the compound and positive control transfer, 1uL agonist-stimulation mix containing 1nM Isoproterenol HCl, 100uM IBMX and 25uM Ro-20-1724 was added to each well of the assay plates using BioRAPTR Flying Reagent Dispenser (FRD, Beckman Coulter, Brea, CA). The assay plates were incubated at room temperature for 0.5hr. Then 2.5ul each d2-labled cAMP and anti-cAMP-cryptate solutions were added separately to each well of the assay plates using an FRD and the assay plates were incubated at room temperature for 1hr. The fluorescence signal was measured at two different wavelengths (665nm and 615nm) using an Envision plate reader (Perkin Elmer, Shelton, CT). Data were expressed as the ratio of 665 nm/615 nm.
% is set by controls: 0 for no effect and ±100 for the full control effect; potency is the fitted concentration of half-maximal effect.

Beta-2 adrenergic receptor (Homo sapiens), sequence (P07550 whole entry, looked up): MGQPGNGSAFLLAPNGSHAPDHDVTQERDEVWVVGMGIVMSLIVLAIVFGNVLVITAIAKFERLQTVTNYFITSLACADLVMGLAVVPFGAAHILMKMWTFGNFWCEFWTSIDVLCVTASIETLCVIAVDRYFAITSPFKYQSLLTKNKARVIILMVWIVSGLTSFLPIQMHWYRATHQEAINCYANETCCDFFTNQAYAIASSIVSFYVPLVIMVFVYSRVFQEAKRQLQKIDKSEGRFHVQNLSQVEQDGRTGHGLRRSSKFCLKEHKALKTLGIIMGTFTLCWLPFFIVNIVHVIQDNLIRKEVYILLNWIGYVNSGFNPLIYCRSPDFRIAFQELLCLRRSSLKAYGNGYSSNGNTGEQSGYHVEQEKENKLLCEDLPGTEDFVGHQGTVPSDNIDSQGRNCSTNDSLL

Row | SMILES | activity change, negative = inhibition | Potency
1 | CCC(=O)c1ccc2c(c1)N(CCCN(C)C)c1ccccc1S2 | -20.3% [at 42.5 µM] | –
2 | CCC(C)C(C)=O (stereo not given) | -10.9% | –
3 | CCCCc1oc2ccccc2c1C(=O)c1cc(I)c(OCCN(CC)CC)c(I)c1 | – | inactive
4 | O=C1CCCCC1C1CCCCC1 (stereo not given) | 3.15% | –
5 | N#CCCN(CCO)CCO | -0.332% | –
6 | CO[Si](OC)(c1ccccc1)c1ccccc1 | -11.7% | –
7 | Nc1ccn([C@@H]2O[C@H](CO)[C@@H](O)[C@@H]2O)c(=O)n1 | 5.31% | –
8 | CC(C)COC(=O)CC(C(=O)OCC(C)C)S(=O)(=O)O (stereo not given) | -0.864% | –
9 | CS(=O)(=O)CCNCc1ccc(-c2ccc3ncnc(Nc4ccc(OCc5cccc(F)c5)c(Cl)c4)c3c2)o1 | -0.632% [at 42.5 µM] | –
10 | O=[N+]([O-])c1nccn1CO[C@@H](CO)[C@H](O)CO | 8.42% [at 42.5 µM] | –
11 | C=CCc1cc(S(=O)(=O)c2ccc(O)c(CC=C)c2)ccc1O | -16.5% | –
12 | Cc1c(-c2ccccc2)oc2c(C(=O)OCCN3CCCCC3)cccc2c1=O | -5.95% [at 42.5 µM] | –
13 | C[C@H]1[C@H](NC(=O)/C(=N/OC(C)(C)C(=O)O)c2csc(N)n2)C(=O)N1S(=O)(=O)O (stereo in doubt) | 0.539% [at 42.5 µM] | –
14 | C=COCCOCCOC=C | -13.4% | –
15 | CN(C)CCCN1c2ccccc2Sc2ccc(Cl)cc21 | -6.82% [at 42.5 µM] | –
16 | CCC(C)OC(=O)N1CCCCC1CCO (stereo not given) | 0.39% | –
17 | CC1=C(/C=C/C(C)=C/C=C/C(C)=C/C=O)C(C)(C)CCC1 | 3.45% | –
18 | O=C1CCCN1C1CCCCC1 | 6.8% | –
19 | CCCCCCCCCCCCCCC[C@H](O)[C@@H](N)CO | -6.03% [at 42.5 µM] | –
20 | CSc1ccc(Oc2ccc(S(N)(=O)=O)cc2CN(C)C)cc1C | -12.3% | –

Row | SMILES | activity change, negative = inhibition | Potency
21 | [Ca+2] | -2.24% | –
22 | O=[N+]([O-])c1ccc2ncccc2c1 | -3.07% | –
23 | c1ccc2c(c1)CCCC2C1=NCCN1 (stereo not given) | 3.15% [at 42.5 µM] | –
24 | CCCC1C(CC)=CC(CC)=CN1c1ccccc1 (stereo not given) | 6.31% | –
25 | C[C@H](CS)C(=O)N1CCC[C@H]1C(=O)O | -7.11% [at 42.5 µM] | –
26 | COc1ccc2cc(S(=O)(=O)N[C@H](CC(=O)N[C@H](Cc3ccc(CN4[C@H](C)CCC[C@@H]4C)cc3)C(=O)N(C)C(C)C)c3ccc4c(c3)OCO4)ccc2c1 | -4.87% | –
27 | Nc1ccc(F)cc1F | -16.1% | –
28 | Cc1[nH]cnc1C[C@H]1CCc2c(C)c3ccccc3n2C1=O | – | 23.7 µM (active)
29 | O=C[C@@H](O)[C@H](O)[C@H](O)CO | -0.0336% | –
30 | CCCCN(CCC(=O)OCC)C(C)=O | 2.18% | –
31 | CN1CCN(c2cc3c(nn2)Oc2ccccc2N3C)CC1 | 3.6% [at 19 µM] | –
32 | CCCCCCCCCCCCN1CCCC1=O | -3.49% | –
33 | NC(Cc1c[nH]c2ccccc12)C(=O)O (stereo not given) | 2.15% [at 42.5 µM] | –
34 | COC1CCC=CO1 (stereo not given) | -0.7% | –
35 | O=S(=O)(O)c1cc(O)c2ccc(Nc3ccccc3)cc2c1 | 0.19% | –
36 | Cc1ccc(NC=O)c(C)c1 | 2.93% | –
37 | COc1cc(C)cc(O)c1 | -3.75% | –
38 | CCOc1ccc(NC(N)=O)cc1 | -2.85% | –
39 | C=CCOC(=O)CCC1CCCCC1 | 4.28% | –
40 | O=S(=O)(O)SSS(=O)(=O)O | -16.1% | –
